# The list is not random: actives were taken first. Their share in the collection is about 19%.
# HT1080 IDH1KD tx: kills HT-1080 cells with IDH1 knockdown; HT-1080 IDH1 knockdown viability, ATP luminescence, 48 h; Potency, µM (series often up to 46.1 µM), for inactives: top-dose activity, negative = toxicity, usual class: cytotoxic; 360,000 tested, 2% active;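 note: potency is the fitted concentration of half-maximal effect; 0% = DMSO wells and -100% = cell-free medium wells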
#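 In this qHTS, HT-1080 cells depleted of IDH1 are exposed for 48 h at 37 °C to compound titrations. Toxicity is scored from CellTiter-Glo luminescence, with DMSO as full viability and medium alone as none.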
# ELG1 repair inh: ELG1-dependent DNA repair inhibition; HEK293T ELG1-luciferase reporter, luminescence, 16 h; DNA damage induced by 5-fluorouridine; Potency, µM (titrated, usually from 46.1 µM), without a hit: top-dose activity change, negative = inhibition, hits mostly inhibitors; 330,000 tested, 2.3% active; AID 504467; note: potency is the fitted concentration of half-maximal effect; nearly all actives have a fitted effect of over 55% in size
#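 Quantitative HTS, concentration-response format. 2,000 cells/well co-treated with 5-fluorouridine and compound, 16 hr in 5% CO2 at 37 °C; ONE-Glo luminescence read after 30 min.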
# TDP1 cell CPT: growth inhibition of DT40 Tdp1-/-;hTDP1 cells with camptothecin (screen for TDP1 inhibitors) | Potency, µM (highest dose often 46.2 µM), inactives show at the top dose activity change, negative = growth inhibition, actives largely listed as inhibitors | AID 686979 | 420,000 tested, 12% active | chicken DT40 Tdp1-/-;hTDP1 cells + 20 nM CPT, ATP luminescence, 48 h; note: potency is the fitted concentration of half-maximal effect; nearly all actives have a fitted effect of over 55% in size
#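 Chicken DT40 Tdp1-/- cells complemented with human TDP1, 400 cells/well, exposed to compounds plus 20 nM camptothecin for at least 48 h at 37 C; viability read as ATP content by CellTiter-Glo luminescence.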
# HT1080NT lethal: kills 2HG-producing HT-1080-NT fibrosarcoma cells | HT-1080-NT fibrosarcoma viability, CellTiter-Glo ATP luminescence, 48 h | Potency, µM (doses to about 46.1 µM), inactives show at the highest dose activity, negative = less viability, hits mostly cytotoxic | 360,000 tested, 1.6% active;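 note: NT is the 2HG producing partner of a matched IDH1 knockdown line; potency is the fitted concentration of half-maximal effect; 0% = DMSO-treated cells and -100% = media-only wells without cells; nearly all actives have a fitted effect of over 55% in size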
#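 HT-1080-NT fibrosarcoma cells (2HG-overproducing), 750 cells/well in RPMI with 5% FBS, dosed after 2 h and incubated 48 h at 37C. CellTiter-Glo luminescence normalized to DMSO and no-cell wells; concentration-response curves fitted and classed.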
# DT40 TDP1 no CPT: qHTS for Inhibitors of human tyrosyl-DNA phosphodiesterase 1 (TDP1): qHTS in cells in absence of CPT. DT40 Tdp1-/- hTDP1 cells, no CPT, ATP luminescence, 48 h. Potency, µM (titrated, usually from 46.2 µM), for the others: at the highest dose activity change, negative = growth inhibition, hits mostly inhibitors. 420,000 tested, 15% active. AID 686978, 2013; note: potency is the fitted concentration of half-maximal effect; nearly all actives have a fitted effect of over 55% in size
#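 Seeded 400 DT40-hTDP1 cells/well (vehicle DMSO, no 20 nM CPT); pinned compounds; ≥48 hr at 37 °C; CellTiter-Glo luminescence as viability measure.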
# IL1B secr inh: inhibitors of inflammasome signaling (IL-1 beta secretion). THP-1 LPS/ATP IL-1B secretion, AlphaLISA, 16 h; hits give low values. activity change, % at 57.5 µM. 360,000 tested, 4.7% active. AID 743279; in the data active = activity change below about -50%; inconclusive = mostly about -30% to -49%
#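 Secreted IL-1B measured by AlphaLISA bead assay after 16 h compound exposure of THP-1 cells; compounds (final up to 57.5 uM) added 1 h before LPS (250 ng/mL) and ATP (1.25 mM) stimulation; lower signal means less secretion.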
# The depositor's hits bear a star; ? = inconclusive; · = not tested or not shown; ! = a repeat was not active; [ ] = remark or other dose. Unless noted, calls come from the whole dose curve; as a rule, active = well fitted curve in the direction sought with a large enough effect; inconclusive = small, poorly fitted or top-dose-only effect, or another doubt; inactive = no such curve, though single readings can be large; an effect the other way counts as inactive or inconclusive. Unless noted, % is set by controls: 0 for no effect and ±100 for the full control effect.
SMILES,HT1080 IDH1KD tx,ELG1 repair inh,TDP1 cell CPT,HT1080NT lethal,DT40 TDP1 no CPT,IL1B secr inh
CCCCCCN1CCN(C2CN(Cc3ccc(C)cc3)S(=O)(=O)C2)CC1 (centres undefined),-28%,·,23µM*,-18%,?,-12
COc1ccc(N2CCN(C(=O)CCC(=O)N3CC(C)Oc4ccccc43)CC2)cc1 (centres undefined),2%,-25%,?,-15%,?,-15
Fc1ccc(CNC(=S)NC2CCCCC2)cc1,-13%,?,?,1%,?,8
COc1ccccc1CNC(=O)Cn1c(=O)ccc2cc(S(=O)(=O)N3CCCC3)ccc21,·,·,-27%,·,-29%,·
O=C(N/N=C\c1ccc([N+](=O)[O-])s1)c1cncc(Br)c1,6.5µM*,?,5.2µM*,?,3.3µM*,-58*
CCN(CC(=O)Nc1ccccc1C(F)(F)F)C(=O)Cc1cccs1,0%,11%,2%,11%,-15%,-6
Cc1ccc(NC(=O)CSc2nnc(-c3cccnc3)s2)cc1,10%,14%,-1%,5%,-4%,19
CCCS(=O)(=O)NCc1c(C)ncc2c1CCN(C(=O)c1c(F)ccc(F)c1F)C2,·,·,4%[9.04 µM],·,0%,·
Cc1cc(Cl)ccc1OCC(=O)NNC(=O)c1cnccn1,?,-8%,10µM*,?,23µM*,2
O=S(=O)(c1ccc(F)c(F)c1)N1CCN(CCc2ccccc2)CC1,-5%,-18%,-18%,-24%,-7%,-3
Cc1ccc(NC(=O)CSCC(=O)Nc2nnc(C)s2)cc1,3%,2%,-2%,5%,-8%,12
CCOC(=O)CNc1nc(C(C)(C)C)nc2c1nnn2Cc1ccccc1Cl,-20%,?,?,-2%,26µM*,16
COc1ccc(-n2c(/C=C/c3cccc(C(F)(F)F)c3)nc3ccccc3c2=O)cc1Cl,·,·,8.2µM*,·,13µM*,·
CC1CCCN(S(=O)(=O)c2ccc3oc(=O)ccc3c2)C1 (centres undefined),1%,2%,-9%,-4%,3%,13
O=c1cnn([C@@H]2O[C@H](CO)[C@@H](O)[C@H]2O)c(=O)[nH]1,?,?,12µM*,-18%,2.3µM*,49
O=C(NC(Cc1ccccc1)C(=O)O)/C(=C/c1ccc(Cl)cc1)NC(=O)c1ccco1 (centres undefined),0%,0%,-6%,9%,0%,-2
O=C(CCS(=O)(=O)c1ccccc1)N1CCN(c2ccc(F)cc2)CC1,-3%,?,-24%,-4%,-15%,-1
CC(Oc1ccccc1)C(=O)Nc1nc(-c2ccncc2)cs1 (centres undefined),2%,4%,?,-2%[9.24 µM],-11%,-14
COCCCNC(=S)N1CCN(c2nc(-c3ccccc3)cs2)CC1,-17%,?,16µM*,?,12µM*,-4
CC(=O)N1CCc2cc(CNS(=O)(=O)c3ccc(Br)s3)ccc21,·,·,?,·,21µM*,·
Cc1c2ccccc2nc2c(F)c(N(C)C)c(F)c(F)c12,-7%,?,?,0%,?,17
O=C(c1ccc([N+](=O)[O-])cc1)N1CCN(Cc2ccccc2[N+](=O)[O-])CC1,-15%,?,?,-11%,?,-27
N#CSC(c1ccccc1)c1nc2ccccc2[nH]c1=O (centres undefined),?,-19%,6.5µM*,?,26µM*,29
Cc1ccc(CNC(=O)CCc2nc3cccnc3n2Cc2ccccc2)cc1,·,·,15µM*,·,?,·
Cc1ccc(C(=O)N/N=C\c2ccc(-c3ccc([N+](=O)[O-])cc3)o2)cn1,0%,26%,0%,-5%,?,-14
SMILES,HT1080 IDH1KD tx,ELG1 repair inh,TDP1 cell CPT,HT1080NT lethal,DT40 TDP1 no CPT,IL1B secr inh
CC(C)(C)NC(=O)C[C@H]1C[C@H](C(=O)N2CCOCC2)[C@@]2(CCC3CCCC3)c3[nH]c4ccc(Cl)cc4c3CCN2C1=O,?,?,?,?,16µM*,-60*
COc1ccc(-n2c(C)nc3c(cnn3-c3ccc(Cl)cc3)c2=O)cc1,?,18µM*,?,-24%,?,-13
O=C(CSc1nc(-c2ccccc2)c(-c2ccccc2)[nH]1)N1CCN(S(=O)(=O)c2ccccc2)CC1,-17%,16µM*,18µM*,-13%,18µM*,?
CC(=O)Nc1ccc(OC(=O)c2ccc(Br)c([N+](=O)[O-])c2)cc1,?,?,-25%,11%,-27%,-147*
Cc1cccc(Cn2nnc3c2C(=O)c2ccccc2C3=O)c1,?,?,9.2µM*,?,4.6µM*,11
O=C(Nc1ccccc1)C(Cc1ccccc1)N1Cc2ccccc2C1=O (centres undefined),·,·,8%,·,-12%,·
CCc1cccc(CC)c1NC(=O)c1cccc(S(=O)(=O)N2CCN(C)CC2)c1,5%,5%,-8%,0%,3%,-9
COc1cc(/C=C/c2ccc3ccccc3n2)cc(OC)c1OC,·,·,0.16µM*,·,0.071µM*,·
Cc1onc(-c2ccccc2Cl)c1C(=O)OCn1nnc2ccccc2c1=O,-9%,-11%,18µM*,6%,16µM*,?
O=C(CSc1nnc(-c2cccnc2)s1)Nc1ccnc2ccccc12,?,12µM*,1.2µM*,-12%,0.52µM*,-3
Cc1ccc2[nH]c(=O)c3cc(C(=O)NCCC(C)C)sc3c2c1,22%,?,?,?,?,-25
Cc1ccccc1NC(=S)Nc1cccc2cnccc12,-26%,?,?,-18%,?,27
Cc1ccc(-c2cc3cccc[n+]3cc2-c2ccc(C)cc2)cc1,?,?,0.65µM*,?,1.2µM*,-88*
Fc1ccc(-c2csc(Nc3ccccn3)n2)cc1,-26%,?,16µM*,0%,?,12
Cc1cc(C(=O)CCC(=O)Nc2cccc(F)c2)c(C)s1,-3%,·,?,-3%,?,-1
O=c1c(-c2ccco2)nc2ccccc2n1C(CCc1ccccc1)c1nc2ccccc2[nH]1 (centres undefined),-17%,·,?,?,?,-19

# Bioassay records as filed in PubChem BioAssay.
